# Measured values as given in PubChem BioAssay (NCATS).
# Results filed as inconclusive are left out. Active and inactive are the calls of the source. Calls follow the shape of the dose curve; as a rule, active = well fitted curve in the direction sought with a large enough effect; inconclusive = small, poorly fitted or top-dose-only effect, or another doubt; inactive = no such curve, though single readings can be large; an effect the other way counts as inactive or inconclusive.
# Experiments:
# [1] = Quantitative High-Throughput drug screen in 47 multiple myeloma cell lines against the NCATS MIPE library collection: JIM3_ECACC cell viability assay (AID 1918963; also: nearly all actives have a fitted effect of over 35% in size)
# Method in brief: (§1)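 Viability readout: CellTiter-Glo luminescence following 5 min room-temperature incubation with reagent. Prior exposure: 48 h, 37C, humidified 5% CO2, 500 cells per well.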
# [2] = Quantitative High-Throughput drug screen in 47 multiple myeloma cell lines against the NCATS MIPE library collection: INA6_PLB cell viability assay (AID 1918965; also: nearly all actives have a fitted effect of over 55% in size)
# Method in brief: (§2)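 Approved and investigational drugs from MIPE 4.0 were added by pin tool to 500 cells per well. After 48 hours at 37C, ATP-based CellTiter-Glo luminescence indicated remaining viability.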
# [3] = Quantitative High-Throughput drug screen in 47 multiple myeloma cell lines against the NCATS MIPE library collection: H1112_PLB cell viability assay (AID 1918967; also: nearly all actives have a fitted effect of over 30% in size)
# Method in brief: as §1
# [4] = Quantitative High-Throughput drug screen in 47 multiple myeloma cell lines against the NCATS MIPE library collection: Karpas25_ECACC cell viability assay (AID 1918968; also: nearly all actives have a fitted effect of over 35% in size)
# Method in brief: as §1
# [5] = Quantitative High-Throughput drug screen in 47 multiple myeloma cell lines against the NCATS MIPE library collection: KMS12PE_JCRB cell viability assay (AID 1918972); also: nearly all actives have a fitted effect of over 30% in size
# Method in brief: as §2
# [6] = Quantitative High-Throughput drug screen in 47 multiple myeloma cell lines against the NCATS MIPE library collection: KMS20_JCRB cell viability assay (AID 1918973); also: nearly all actives have a fitted effect of over 45% in size
# Method in brief: as §1
# [7] = Quantitative High-Throughput drug screen in 47 multiple myeloma cell lines against the NCATS MIPE library collection: KMS21BM_JCRB cell viability assay (AID 1918974); details: ATP luminescence, 48 h; viability: at 45.8 µM (top of the series) unless noted
# Method in brief: as §1
# [8] = Quantitative High-Throughput drug screen in 47 multiple myeloma cell lines against the NCATS MIPE library collection: NCIH929_DSMZ cell viability assay (AID 1918978); also: nearly all actives have a fitted effect of over 35% in size
# Method in brief: (§3)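 MIPE 4.0 approved/investigational drugs; 500 cells/well; 48 h 37 °C humidified 5% CO2; CTG luminescence readout; DMSO = 100%, media = 0% viability.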
# [9] = Quantitative High-Throughput drug screen in 47 multiple myeloma cell lines against the NCATS MIPE library collection: OCIMY1_PLB cell viability assay (AID 1918979); also: nearly all actives have a fitted effect of over 35% in size
# Method in brief: as §3
# [10] = Quantitative High-Throughput drug screen in 47 multiple myeloma cell lines against the NCATS MIPE library collection: MM1S_ATCC cell viability assay (AID 1918980); also: nearly all actives have a fitted effect of over 45% in size
# Method in brief: as §3
# [11] = Quantitative High-Throughput drug screen in 47 multiple myeloma cell lines against the NCATS MIPE library collection: MM1R_ATCC cell viability assay (AID 1918981); also: nearly all actives have a fitted effect of over 35% in size
# Method in brief: as §3
# [12] = Quantitative High-Throughput drug screen in 47 multiple myeloma cell lines against the NCATS MIPE library collection: LP1_DSMZ cell viability assay (AID 1918982); also: nearly all actives have a fitted effect of over 35% in size
# Method in brief: as §3
# [13] = Quantitative High-Throughput drug screen in 47 multiple myeloma cell lines against the NCATS MIPE library collection: KMS28PE_JCRB cell viability assay (AID 1918983); also: nearly all actives have a fitted effect of over 35% in size
# Method in brief: as §3
# [14] = Quantitative High-Throughput drug screen in 47 multiple myeloma cell lines against the NCATS MIPE library collection: JJN3_DSMZ cell viability assay (AID 1918966; also: nearly all actives have a fitted effect of over 50% in size)
# Method in brief: as §1
# [15] = Quantitative High-Throughput drug screen in 47 multiple myeloma cell lines against the NCATS MIPE library collection: KMS27_JCRB cell viability assay (AID 1918970); also: nearly all actives have a fitted effect of over 30% in size
# Method in brief: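 Each line is seeded at 500 cells per well and treated with library compounds for 48 hours under 37 °C, 5% CO2. CellTiter-Glo is then added for 5 min at room temperature before median relative luminescence is recorded.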
# [16] = Quantitative High-Throughput drug screen in 47 multiple myeloma cell lines against the NCATS MIPE library collection: KMS26_JCRB cell viability assay (AID 1918975); also: nearly all actives have a fitted effect of over 45% in size
# Method in brief: as §1
# [17] = Quantitative High-Throughput drug screen in 47 multiple myeloma cell lines against the NCATS MIPE library collection: MMM1_PLB cell viability assay (AID 1918976); also: nearly all actives have a fitted effect of over 35% in size
# Method in brief: as §3
# [18] = Quantitative High-Throughput drug screen in 47 multiple myeloma cell lines against the NCATS MIPE library collection: KMS12BM_JCRB cell viability assay (AID 1918971); also: nearly all actives have a fitted effect of over 35% in size
# Method in brief: as §1
# [19] = Quantitative High-Throughput drug screen in 47 multiple myeloma cell lines against the NCATS MIPE library collection: MOLP8_DSMZ cell viability assay (AID 1918977); also: nearly all actives have a fitted effect of over 45% in size
# Method in brief: as §3
# Potency is read from the fitted curve at half-maximal effect.
SMILES,Potency [1],Potency [2],Potency [3],Potency [4],Potency [5],Potency [6],Potency [7],Potency [8],Potency [9],Potency [10],Potency [11],Potency [12],Potency [13],Potency [14],Potency [15],Potency [16],Potency [17],Potency [18],Potency [19]
CC(C)(C)c1cc(C(C)(C)C)c(NC(=O)c2c[nH]c3ccccc3c2=O)cc1O,inactive,inactive,inactive,inactive,inactive,inactive,inactive,inactive,inactive,inactive,inactive,inactive,inactive,,,,,,
C=CC(=O)Nc1cccc(Oc2nc(Nc3ccc(N4CCN(C)CC4)cc3OC)ncc2Cl)c1,0.118 µM (active),0.469 µM (active),,,,,,,,,,20.9 µM (active),,20.9 µM (active),37.2 µM (active),26.4 µM (active),,,
CCN1CCN(Cc2ccc(-c3cc4c(N[C@H](C)c5ccccc5)ncnc4[nH]3)cc2)CC1,0.469 µM (active),0.418 µM (active),,2.09 µM (active),0.0469 µM (active),,,,3.32 µM (active),,,,,,0.0166 µM (active),0.935 µM (active),18.7 µM (active),,
CN(C)c1nc(Cc2ccc(NC(=O)c3ccc4ccccc4c3)cc2)nc(Cl)c1CC(=O)O,inactive,inactive,inactive,inactive,16.6 µM (active),inactive,,inactive,,2.96 µM (active),inactive,inactive,inactive,,0.0526 µM (active),inactive,,inactive,inactive
COc1cccc(-c2ccc(NC(=O)C3=C(C(=O)O)CCC3)c(F)c2)c1,23.5 µM (active),4.69 µM (active),inactive,inactive,2.96 µM (active),,,20.9 µM (active),inactive,3.72 µM (active),23.5 µM (active),,,,,,20.9 µM (active),20.9 µM (active),
COc1cc(C(=O)N2CCC(N3CCN(C)CC3)CC2)ccc1Nc1ncc2c(n1)N(C)c1ccccc1C(=O)N2C,14.8 µM (active),0.935 µM (active),,11.8 µM (active),1.66 µM (active),13.2 µM (active),,4.18 µM (active),,6.62 µM (active),6.62 µM (active),,3.32 µM (active),3.72 µM (active),,1.66 µM (active),1.66 µM (active),1.87 µM (active),2.09 µM (active)
Clc1cccc(-n2nnnc2NCc2ccccc2Oc2ccccn2)c1Cl,inactive,inactive,inactive,,,,,inactive,,inactive,inactive,,,,,,,,
CC(O)C1C(=O)N2C(C(=O)O)=C(SC3CNC(C(=O)N(C)C)C3)C(C)C12 (stereo not drawn),inactive,inactive,inactive,,,,,inactive,,,,,,,inactive,,,inactive,
Nc1ccc(S(=O)(=O)Nc2ncccn2)cc1,inactive,inactive,,inactive,,,,,inactive,inactive,inactive,inactive,inactive,,inactive,inactive,,inactive,inactive
CN(C1CCc2c(c3ccccc3n2CC(=O)O)C1)S(=O)(=O)c1ccc(F)cc1 (stereo not drawn),inactive,inactive,inactive,2.09 µM (active),5.26 µM (active),,0.418 µM (active),inactive,inactive,1.48 µM (active),,,,,1.18 µM (active),,,,inactive
Cc1ccc(S(=O)(=O)Nc2cc(Cl)ccc2C(=O)Nc2nc(-c3ccccc3)cs2)cc1,5.26 µM (active),8.33 µM (active),,5.26 µM (active),2.64 µM (active),,,,,14.8 µM (active),,9.35 µM (active),,18.7 µM (active),,18.7 µM (active),7.43 µM (active),16.6 µM (active),20.9 µM (active)
NC(=O)c1cccc2cn(-c3ccc([C@@H]4CCCNC4)cc3)nc12,inactive,14.8 µM (active),20.9 µM (active),inactive,,,,20.9 µM (active),,,,inactive,,,inactive,,,,inactive
COc1cc2nccc(Oc3ccc(NC(=O)C4(C(=O)Nc5ccc(F)cc5)CC4)cc3)c2cc1OC,14.8 µM (active),,11.8 µM (active),5.26 µM (active),,,,16.6 µM (active),,0.59 µM (active),1.87 µM (active),20.9 µM (active),,1.66 µM (active),4.69 µM (active),,2.35 µM (active),11.8 µM (active),14.8 µM (active)
